# Among all 5,500 compounds or so, about 2,000 (36%) were called active. About 18% were inconclusive and are not listed. Some of the results follow. A number with no mark means an inactive call. No stated cut-off is given here; in the data, active means normalized growth mostly below about 0.91 (no sharp cut-off); inconclusive means no clear call, values can overlap the other calls; inactive means mostly above about 0.92.
# Experiment: chemical genetic growth profiling, strain panel (AID 1159580);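 further: tested at 20 µM; growth read once vehicle control cultures reached saturation at 30 °C; 1 = growth at the plate median or of vehicle wells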
# Conditions: growth OD
# [1] = S. cerevisiae deletion strains, locus YAL013W, strain DEP1, stronger effect = lower value
# [2] = S. cerevisiae deletion strains, locus YBR229C, strain ROT2, stronger effect = lower value
# [3] = S. cerevisiae deletion strains, locus YDL101C, strain DUN1, stronger effect = lower value
# [4] = S. cerevisiae deletion strains, locus YDR150W, strain NUM1, stronger effect = lower value
# [5] = S. cerevisiae deletion strains, locus YEL061C, strain CIN8, stronger effect = lower value
# [6] = S. cerevisiae deletion strains, locus YGR078C, strain PAC10, stronger effect = lower value
# [7] = S. cerevisiae deletion strains, locus YHR030C, strain SLT2, stronger effect = lower value
# [8] = S. cerevisiae deletion strains, locus YHR087W, strain rtc3, stronger effect = lower value
# [9] = S. cerevisiae deletion strains, locus YJR043C, strain POL32, stronger effect = lower value
# [10] = S. cerevisiae deletion strains, locus YJR075W, strain HOC1, stronger effect = lower value
# [11] = S. cerevisiae deletion strains, locus YLR039C, strain RIC1, stronger effect = lower value
# [12] = S. cerevisiae deletion strains, locus YLR058C, strain SHM2 (second series), stronger effect = lower value
# [13] = S. cerevisiae deletion strains, locus YLR085C, strain ARP6, stronger effect = lower value
# [14] = S. cerevisiae deletion strains, locus YLR262C, strain YPT6, stronger effect = lower value
# [15] = S. cerevisiae deletion strains, locus YML094W, strain GIM5, stronger effect = lower value
# [16] = S. cerevisiae deletion strains, locus YMR219W, strain ESC1, stronger effect = lower value
# [17] = S. cerevisiae deletion strains, locus YMR263W, strain SAP30, stronger effect = lower value
# [18] = S. cerevisiae deletion strains, locus YMR307W, strain GAS1, stronger effect = lower value
# [19] = S. cerevisiae deletion strains, locus YNL153C, strain GIM3, stronger effect = lower value
# [20] = S. cerevisiae deletion strains, locus YNL298W, strain CLA4 (second series), stronger effect = lower value
# [21] = S. cerevisiae deletion strains, locus YNL322C, strain KRE1, stronger effect = lower value
# [22] = S. cerevisiae deletion strains, locus YNR030W, strain Alg12, stronger effect = lower value
# [23] = S. cerevisiae deletion strains, locus YOL006C, strain TOP1, stronger effect = lower value
# [24] = S. cerevisiae deletion strains, locus YPL055C, strain LGE1, stronger effect = lower value
# [25] = S. cerevisiae deletion strains, locus YPL241C, strain CIN2, stronger effect = lower value
# [26] = S. cerevisiae deletion strains, locus YPR135W, strain CTF4, stronger effect = lower value
compound,measurement,setting,value
Cc1nn(-c2ccccc2)nc1C(=O)NC(=O)N1CCCC1,normalized growth,[1],0.992
same,normalized growth,[2],0.983
same,normalized growth,[3],0.949
same,normalized growth,"S. cerevisiae deletion strains, locus YDL134C, strain PPH21, stronger effect = lower value",1.01
same,normalized growth,[4],0.871
same,normalized growth,[5],1.02
same,normalized growth,[6],0.964
same,normalized growth,[7],0.94
same,normalized growth,[8],1.03
same,normalized growth,[9],0.977
same,normalized growth,[10],0.995
same,normalized growth,[11],0.998
same,normalized growth,[12],0.997
same,normalized growth,[13],1.02
same,normalized growth,[14],1.02
same,normalized growth,[15],1.02
same,normalized growth,[16],0.997
same,normalized growth,[17],0.987
same,normalized growth,[18],0.927
same,normalized growth,"S. cerevisiae deletion strains, locus YNL128W, strain TEP1, stronger effect = lower value",0.991
same,normalized growth,[19],0.986
same,normalized growth,[20],1.01
same,normalized growth,[21],0.995
same,normalized growth,[22],1
same,normalized growth,[23],0.955
same,normalized growth,[24],1
same,normalized growth,[25],0.965
same,normalized growth,[26],0.949
Cc1c(C(=O)O)cc(-c2ccccc2)n1-c1ccccc1,normalized growth,[1],0.988
same,normalized growth,[2],1.01
same,normalized growth,[3],1
same,normalized growth,[4],0.892
same,normalized growth,[5],0.941
same,normalized growth,[6],0.999
same,normalized growth,[7],0.613 (active)
same,normalized growth,[8],0.985
same,normalized growth,"S. cerevisiae deletion strains, locus YJL187C, strain SWE1, stronger effect = lower value",0.988
same,normalized growth,[9],0.999
same,normalized growth,[10],0.959
same,normalized growth,"S. cerevisiae deletion strains, locus YKL190W, strain CNB1, stronger effect = lower value",0.975
same,normalized growth,[11],0.674 (active)
same,normalized growth,[12],1.01
same,normalized growth,[13],0.654 (active)
same,normalized growth,[14],0.66 (active)
same,normalized growth,[15],0.945
same,normalized growth,[16],0.998
same,normalized growth,[17],0.981
same,normalized growth,[18],0.467 (active)
same,normalized growth,[19],0.952
same,normalized growth,[20],0.869
same,normalized growth,[21],1
same,normalized growth,[22],0.923
same,normalized growth,[23],0.85
same,normalized growth,[24],0.865
same,normalized growth,[25],0.907
same,normalized growth,[26],0.64 (active)
same,normalized growth,"S. cerevisiae strains, strain wild type, stronger effect = lower value",0.987
Cc1cc(OC(=O)N2CCCCC2)c(C(C)C)cc1[N+](C)(C)C,normalized growth,"S. cerevisiae deletion strains, locus YAL021C, strain ccr4, stronger effect = lower value",0.994
same,normalized growth,"S. cerevisiae deletion strains, locus YAL026C, strain drs2, stronger effect = lower value",1.03
same,normalized growth,"S. cerevisiae deletion strains, locus YAL030W, strain snc1, stronger effect = lower value",1.01
same,normalized growth,"S. cerevisiae deletion strains, locus YBL061C, strain skt5, stronger effect = lower value",1.01
same,normalized growth,"S. cerevisiae deletion strains, locus YBR009C, strain hhf1, stronger effect = lower value",0.992
same,normalized growth,"S. cerevisiae deletion strains, locus YBR023C, strain chs3, stronger effect = lower value",1.01
same,normalized growth,"S. cerevisiae deletion strains, locus YBR171W, strain sec66, stronger effect = lower value",1.01
same,normalized growth,"S. cerevisiae deletion strains, locus YBR231C, strain swc5, stronger effect = lower value",1.02
same,normalized growth,"S. cerevisiae deletion strains, locus YBR279W, strain paf1, stronger effect = lower value",1.01
same,normalized growth,"S. cerevisiae deletion strains, locus YCL011C, strain gbp2, stronger effect = lower value",0.998
same,normalized growth,"S. cerevisiae deletion strains, locus YCL016C, strain dcc1, stronger effect = lower value",0.987
same,normalized growth,"S. cerevisiae deletion strains, locus YCL069W, strain vba3, stronger effect = lower value",1
same,normalized growth,"S. cerevisiae deletion strains, locus YCR088W, strain abp1, stronger effect = lower value",1.01
same,normalized growth,"S. cerevisiae deletion strains, locus YDL005C, strain med2, stronger effect = lower value",1.02
same,normalized growth,"S. cerevisiae deletion strains, locus YDL040C, strain nat1, stronger effect = lower value",1.01
same,normalized growth,"S. cerevisiae deletion strains, locus YDR001C, strain nth1, stronger effect = lower value",1.01
same,normalized growth,"S. cerevisiae deletion strains, locus YDR069C, strain doa4, stronger effect = lower value",1.03
same,normalized growth,"S. cerevisiae deletion strains, locus YDR137W, strain rgp1, stronger effect = lower value",1.03
same,normalized growth,"S. cerevisiae deletion strains, locus YDR159W, strain sac3, stronger effect = lower value",1.06
same,normalized growth,"S. cerevisiae deletion strains, locus YDR195W, strain ref2",0.997
same,normalized growth,"S. cerevisiae deletion strains, locus YDR297W, strain sur2, stronger effect = lower value",1.01
same,normalized growth,"S. cerevisiae deletion strains, locus YDR334W, strain swr1, stronger effect = lower value",1
same,normalized growth,"S. cerevisiae deletion strains, locus YDR335W, strain msn5, stronger effect = lower value",1.01
same,normalized growth,"S. cerevisiae deletion strains, locus YDR392W, strain spt3, stronger effect = lower value",0.995
same,normalized growth,"S. cerevisiae deletion strains, locus YEL003W, strain gim4, stronger effect = lower value",1.01
same,normalized growth,"S. cerevisiae deletion strains, locus YEL037C, strain rad23, stronger effect = lower value",1
same,normalized growth,"S. cerevisiae deletion strains, locus YEL061C, strain CIN8 (second series), stronger effect = lower value",1.01
same,normalized growth,"S. cerevisiae deletion strains, locus YER015W, strain faa2, stronger effect = lower value",1
same,normalized growth,"S. cerevisiae deletion strains, locus YER016W, strain bim1, stronger effect = lower value",1.01
same,normalized growth,"S. cerevisiae deletion strains, locus YER111C, strain swi4, stronger effect = lower value",1.01
same,normalized growth,"S. cerevisiae deletion strains, locus YER155C, strain BEM2 (second series), stronger effect = lower value",0.998
same,normalized growth,"S. cerevisiae deletion strains, locus YFR010W, strain ubp6, stronger effect = lower value",1.02
same,normalized growth,"S. cerevisiae deletion strains, locus YGL167C, strain pmr1, stronger effect = lower value",1.01
same,normalized growth,"S. cerevisiae deletion strains, locus YGL173C, strain kem1, stronger effect = lower value",1.02
same,normalized growth,"S. cerevisiae deletion strains, locus YGL227W, strain vid30, stronger effect = lower value",0.999
same,normalized growth,"S. cerevisiae deletion strains, locus YGL240W, strain doc1, stronger effect = lower value",1.02
same,normalized growth,"S. cerevisiae deletion strains, locus YGL253W, strain hxk2, stronger effect = lower value",1.01
same,normalized growth,"S. cerevisiae deletion strains, locus YHR013C, strain ard1, stronger effect = lower value",0.995
same,normalized growth,"S. cerevisiae deletion strains, locus YHR027C, strain rpn1, stronger effect = lower value",1.01
same,normalized growth,[7],1
same,normalized growth,"S. cerevisiae deletion strains, locus YHR079C, strain IRE1, stronger effect = lower value",1.01
same,normalized growth,"S. cerevisiae deletion strains, locus YHR142W, strain chs7, stronger effect = lower value",0.986
same,normalized growth,"S. cerevisiae deletion strains, locus YJL092W, strain hpr5, stronger effect = lower value",1.01
same,normalized growth,"S. cerevisiae deletion strains, locus YJL095W, strain BCK1 (second series), stronger effect = lower value",1
same,normalized growth,"S. cerevisiae deletion strains, locus YJL095W, strain BCK1, stronger effect = lower value",1.01
same,normalized growth,"S. cerevisiae deletion strains, locus YJL115W, strain asf1, stronger effect = lower value",1.02
same,normalized growth,"S. cerevisiae deletion strains, locus YJL129C, strain trk1, stronger effect = lower value",1.03
same,normalized growth,"S. cerevisiae deletion strains, locus YJL154C, strain vps35, stronger effect = lower value",1.01
same,normalized growth,"S. cerevisiae deletion strains, locus YJL164C, strain tpk1, stronger effect = lower value",1
same,normalized growth,"S. cerevisiae deletion strains, locus YJL166W, strain qcr8, stronger effect = lower value",1.05
same,normalized growth,"S. cerevisiae deletion strains, locus YJR066W, strain TOR1, stronger effect = lower value",0.911
same,normalized growth,"S. cerevisiae deletion strains, locus YKL160W, strain elf1, stronger effect = lower value",0.988
same,normalized growth,"S. cerevisiae deletion strains, locus YKR026C, strain gcn3, stronger effect = lower value",1
same,normalized growth,"S. cerevisiae deletion strains, locus YKR091W, strain srl3, stronger effect = lower value",1
same,normalized growth,"S. cerevisiae deletion strains, locus YLL001W, strain dnm1, stronger effect = lower value",1
same,normalized growth,"S. cerevisiae deletion strains, locus YLL026W, stronger effect = lower value",1.03
same,normalized growth,"S. cerevisiae deletion strains, locus YLL041C, strain sdh2, stronger effect = lower value",1.03
same,normalized growth,"S. cerevisiae deletion strains, locus YLR027C, strain aat2, stronger effect = lower value",1.01
same,normalized growth,"S. cerevisiae deletion strains, locus YLR113W, strain HOG1, stronger effect = lower value",1
same,normalized growth,"S. cerevisiae deletion strains, locus YLR221C, strain rsa3, stronger effect = lower value",1.01
same,normalized growth,"S. cerevisiae deletion strains, locus YLR258W, strain gsy2, stronger effect = lower value",0.987
same,normalized growth,"S. cerevisiae deletion strains, locus YLR262C, strain YPT6 (second series), stronger effect = lower value",1.03
same,normalized growth,"S. cerevisiae deletion strains, locus YLR320W, strain mms22, stronger effect = lower value",1.02
same,normalized growth,"S. cerevisiae deletion strains, locus YLR342W, strain FKS1, stronger effect = lower value",1.01
same,normalized growth,"S. cerevisiae deletion strains, locus YLR357W, strain rsc2, stronger effect = lower value",1.06
same,normalized growth,"S. cerevisiae deletion strains, locus YLR370C, strain arc18, stronger effect = lower value",0.989
same,normalized growth,"S. cerevisiae deletion strains, locus YLR384C, strain iki3, stronger effect = lower value",0.999
same,normalized growth,"S. cerevisiae deletion strains, locus YML120C, strain ndi1, stronger effect = lower value",1
same,normalized growth,"S. cerevisiae deletion strains, locus YMR058W, strain fet3, stronger effect = lower value",1.02
same,normalized growth,"S. cerevisiae deletion strains, locus YMR125W, strain sto1, stronger effect = lower value",1.01
same,normalized growth,"S. cerevisiae deletion strains, locus YMR129W, stronger effect = lower value",1.01
same,normalized growth,"S. cerevisiae deletion strains, locus YMR205C, strain PFK2, stronger effect = lower value",1.02
same,normalized growth,"S. cerevisiae deletion strains, locus YMR231W, strain pep5, stronger effect = lower value",1.01
same,normalized growth,"S. cerevisiae deletion strains, locus YNL071W, strain lat1, stronger effect = lower value",1.01
same,normalized growth,"S. cerevisiae deletion strains, locus YNL183C, strain NPR1, stronger effect = lower value",0.949
same,normalized growth,"S. cerevisiae deletion strains, locus YNL209W, strain ssb2, stronger effect = lower value",1
same,normalized growth,"S. cerevisiae deletion strains, locus YNL248C, strain rpa49, stronger effect = lower value",1.02
same,normalized growth,"S. cerevisiae deletion strains, locus YNL322C, strain KRE1 (second series), stronger effect = lower value",1
same,normalized growth,"S. cerevisiae deletion strains, locus YNR049C, strain mso1, stronger effect = lower value",1.01
same,normalized growth,"S. cerevisiae deletion strains, locus YOR001W, strain rrp6, stronger effect = lower value",1.04
same,normalized growth,"S. cerevisiae deletion strains, locus YOR070C, strain gyp1, stronger effect = lower value",1
same,normalized growth,"S. cerevisiae deletion strains, locus YOR080W, strain dia2, stronger effect = lower value",1.01
same,normalized growth,"S. cerevisiae deletion strains, locus YOR083W, strain WHI5, stronger effect = lower value",0.975
same,normalized growth,"S. cerevisiae deletion strains, locus YOR106W, strain vam3, stronger effect = lower value",0.99
same,normalized growth,"S. cerevisiae deletion strains, locus YOR231W, strain MKK1, stronger effect = lower value",0.999
same,normalized growth,"S. cerevisiae deletion strains, locus YOR265W, strain rbl2, stronger effect = lower value",0.98
same,normalized growth,"S. cerevisiae deletion strains, locus YOR270C, strain vph1, stronger effect = lower value",1.08
same,normalized growth,"S. cerevisiae deletion strains, locus YOR290C, strain snf2, stronger effect = lower value",0.988
same,normalized growth,"S. cerevisiae deletion strains, locus YPL051W, strain arl3, stronger effect = lower value",1.01
same,normalized growth,"S. cerevisiae deletion strains, locus YPL078C, strain atp4, stronger effect = lower value",0.99
same,normalized growth,"S. cerevisiae deletion strains, locus YPL106C, strain sse1, stronger effect = lower value",1.01
same,normalized growth,"S. cerevisiae deletion strains, locus YPL240C, strain hsp82, stronger effect = lower value",1.01
same,normalized growth,"S. cerevisiae deletion strains, locus YPL256C, strain CLN2, stronger effect = lower value",0.978
